Among the data in PubChem BioAssay (NCI) are growth values, retold here.

Among the test systems are EKVX NSCLC; SN12C renal; UO-31 renal; TK-10 renal; ACHN renal; CAKI-1 renal; A498 renal; CCRF-CEM leukemia; MOLT-4 leukemia; SR leukemia; RPMI-8226 leukemia; OVCAR-8 ovarian; OVCAR-5 ovarian; OVCAR-4 ovarian; SK-OV-3 ovarian; IGROV1 ovarian; HS 578T breast; NCI/ADR-RES ovarian; T-47D breast; OVCAR-3 ovarian.
What all share (experiment): NCI-60 one-dose screen, 48 h (100 = growth as untreated, 0 = no growth, -100 = all killed)
Holding throughout (details): 10 µM unless noted

This is part of a sample that, as a whole, favours compounds with a hit. Of some 83,000 tested, about 20% had one in any assay.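 Interpretation: 100, growth as untreated; towards 0, rising growth inhibition; 0, no net growth; 0 to -100, cell death. Compounds scoring below 10 were considered active.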 Values without a mark were called inactive. Activity calls are given as the source filed them.

Take `O=C1c2c(c3c4cccnc4[nH]c3c3ccc4ccccc4c23)C(=O)N1CCO`: the growth is 108% in the test with EKVX NSCLC; 84.4% with SN12C renal; 56.1% with UO-31 renal; 127% in the test with TK-10 renal; 48.3% in the test on ACHN renal; 42.6% with CAKI-1 renal. Moreover, the growth in the test with A498 renal is 57%; in the test with CCRF-CEM leukemia it was 42.8%; with MOLT-4 leukemia, 31.7%; in the test on SR leukemia, 9.85% (active); in the test on RPMI-8226 leukemia, 72.7%; with OVCAR-8 ovarian it was 78%. Besides, the growth in the test on OVCAR-5 ovarian was 121%; in the test on OVCAR-4 ovarian it was 105%; with SK-OV-3 ovarian, 84.8%; with IGROV1 ovarian, 67.7%; with HS 578T breast, 121%; in the test on NCI/ADR-RES ovarian it was 87.2%. Further, the growth with T-47D breast is 37.2%.
For the compound `Cc1nc(-c2cc3ccccc3oc2=O)ccc1C(=O)/C=C/c1ccc(Cl)c(Cl)c1`, the growth with EKVX NSCLC is 92.1%; in the test with SN12C renal, 99.8%; in the test on UO-31 renal, 89.4%; in the test on TK-10 renal it was 117%; in the test on ACHN renal, 93.1%; in the test with CAKI-1 renal, 95.7%. For the same compound, the growth was 93.8% with A498 renal; 104% in the test with CCRF-CEM leukemia; 102% in the test on MOLT-4 leukemia; 94.9% in the test with SR leukemia; 101% with RPMI-8226 leukemia; 99.5% with OVCAR-8 ovarian. In addition, the growth was 113% with OVCAR-5 ovarian; 107% with OVCAR-4 ovarian; 127% in the test with SK-OV-3 ovarian; 104% with IGROV1 ovarian; 111% with OVCAR-3 ovarian; 105% with NCI/ADR-RES ovarian. The growth with T-47D breast was 104%.
As for `O=C(c1ccc(Cl)cc1)C1[C@H](c2ccc(Cl)cc2)[C@@H](c2ccccc2)NC12C(=O)Nc1ccc(Br)cc12` (stereo not given in full), the growth in the test with EKVX NSCLC was 43.6%; in the test with SN12C renal it was -48.8% (active); in the test with UO-31 renal, 28.5%; with TK-10 renal, 50.4%; in the test with ACHN renal, 14.3%; in the test on CAKI-1 renal it was 27.6%. The growth is 59.2% in the test on A498 renal; 36.8% in the test on CCRF-CEM leukemia; 6.17% (active) in the test with MOLT-4 leukemia; -5% (active) in the test with SR leukemia; 18.2% in the test with RPMI-8226 leukemia; 38.3% with OVCAR-8 ovarian. For the same compound, the growth in the test on OVCAR-5 ovarian is 52.8%; with SK-OV-3 ovarian, 101%; in the test with IGROV1 ovarian it was 35.9%; in the test with OVCAR-3 ovarian, 25.5%; in the test on HS 578T breast, 58.2%; in the test with NCI/ADR-RES ovarian, 28.8%. For the same compound, the growth in the test on T-47D breast is 31.2%.
In the case of `CO/N=C1\CCc2c(sc(NC(=O)c3cccc(C(F)(F)F)c3)c2C(N)=O)C1`, the growth is 30.7% with EKVX NSCLC; 15.6% with SN12C renal; -16.4% (active) with UO-31 renal; -17.1% (active) in the test on TK-10 renal; -23.7% (active) with ACHN renal; 11.3% in the test on CAKI-1 renal. In addition, the growth in the test with A498 renal was -43.3% (active); in the test on CCRF-CEM leukemia, 67.9%; in the test on MOLT-4 leukemia, 84.1%; in the test on SR leukemia, 37.1%; in the test on RPMI-8226 leukemia, 35.4%; in the test with OVCAR-8 ovarian, 20.9%. In addition, the growth in the test on OVCAR-5 ovarian was 41.4%; in the test with IGROV1 ovarian it was 11.9%; with OVCAR-3 ovarian it was 7.66% (active); in the test on HS 578T breast, 5.79% (active); in the test with T-47D breast, -18.5% (active).
Consider `Nc1c(C(=O)Nc2ccc(Cl)cc2)sc2nc(-c3cnccn3)cc(-c3cccs3)c12`, for which the growth with EKVX NSCLC was 71.7%; in the test with SN12C renal, 66.6%; in the test on UO-31 renal, 67.7%; with TK-10 renal it was 118%; in the test with ACHN renal it was 17%; in the test on CAKI-1 renal, -6.36% (active). For the same compound, the growth in the test on A498 renal was 82.3%; in the test with CCRF-CEM leukemia, 88.6%; in the test on SR leukemia, 40.7%; in the test on RPMI-8226 leukemia, 85.1%; in the test on OVCAR-8 ovarian, 48.1%; with OVCAR-5 ovarian it was 66.2%. Moreover, the growth in the test with OVCAR-4 ovarian is 61.3%; with SK-OV-3 ovarian it was 74.1%; in the test on IGROV1 ovarian, 74.2%; in the test on OVCAR-3 ovarian, 62.7%; in the test with HS 578T breast, 47.1%; with NCI/ADR-RES ovarian, 68.3%. Moreover, the growth in the test with T-47D breast is 96.7%.
In the case of `CCN1C(=S)N(CC)C2C1NN=C1SC(c3ccccc3)=CC(=O)N12` (stereo not given), the growth with EKVX NSCLC is 106%; in the test with SN12C renal it was 110%; in the test on UO-31 renal, 113%; in the test with TK-10 renal, 103%; with ACHN renal it was 103%; in the test on CAKI-1 renal, 98.6%. For the same compound, the growth in the test on A498 renal was 118%; with CCRF-CEM leukemia, 97.5%; in the test on SR leukemia it was 52.1%; in the test with RPMI-8226 leukemia, 107%; with OVCAR-8 ovarian, 99.4%; with OVCAR-5 ovarian it was 107%. The growth with OVCAR-4 ovarian was 115%; in the test with SK-OV-3 ovarian, 110%; in the test with IGROV1 ovarian it was 109%; with OVCAR-3 ovarian, 119%; in the test with HS 578T breast, 114%; in the test on NCI/ADR-RES ovarian, 99.6%. In addition, the growth in the test with T-47D breast was 108%.
As for `CCCCN1C(=O)/C(=c2\sc3n(c2=O)C2C(NN=3)N(CC)C(=O)N2CC)c2cc(Cl)ccc21` (stereo not given), the growth was 80.7% with EKVX NSCLC; 82% in the test with SN12C renal; 63% in the test with UO-31 renal; 132% with TK-10 renal; 64.5% in the test with ACHN renal; 50.7% with CAKI-1 renal. Besides, the growth with A498 renal was 27.6%; with CCRF-CEM leukemia it was 72.2%; in the test with MOLT-4 leukemia it was 74.5%; in the test with SR leukemia, 14.1%; in the test on RPMI-8226 leukemia, 70.2%; in the test with OVCAR-8 ovarian, 95.6%. For the same compound, the growth with OVCAR-5 ovarian is 92.7%; in the test on SK-OV-3 ovarian, 106%; in the test on IGROV1 ovarian, 65.3%; with OVCAR-3 ovarian, 71.8%; with HS 578T breast it was 66.9%; in the test on NCI/ADR-RES ovarian, 79.4%. Also, the growth in the test with T-47D breast was 75%.
As to `CC(=O)Oc1ccccc1C(=O)Nc1cc(C(C)C)ccc1C`, the growth was 10.5% with EKVX NSCLC; 8.31% (active) in the test with SN12C renal; -0.422% (active) in the test on UO-31 renal; 21% in the test with TK-10 renal; 10.1% in the test with ACHN renal; 6.69% (active) with CAKI-1 renal. The growth with A498 renal was -29.4% (active); in the test with CCRF-CEM leukemia it was 14.6%; with SR leukemia, -28.1% (active); with RPMI-8226 leukemia it was 1.78% (active); with OVCAR-8 ovarian, 13.8%; in the test with OVCAR-5 ovarian it was 43.6%. Moreover, the growth in the test on OVCAR-4 ovarian was 16.9%; in the test with SK-OV-3 ovarian, 0.738% (active); in the test with IGROV1 ovarian, 25.5%; with OVCAR-3 ovarian it was 6.75% (active); with HS 578T breast, 19.7%; in the test with NCI/ADR-RES ovarian, 9.16% (active). The growth with T-47D breast is 9.13% (active).
